A selection: hits, their analogues and other compounds. The true share with any hit is near 19%.
HT1080-NT tox: kills 2HG-producing HT-1080-NT fibrosarcoma cells | actives 1.6% (n = 360,000) | Potency, µM (series often up to 46.1 µM), inactives show at the highest dose activity, negative = less viability, usual class: cytotoxic | AID 686970 | HT-1080-NT fibrosarcoma viability, CellTiter-Glo ATP luminescence, 48 h;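 also: NT is the 2HG producing partner of a matched IDH1 knockdown line; 0% = DMSO-treated cells and -100% = media-only wells without cells; nearly all actives have a fitted effect of over 55% in size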
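Compounds were tested in concentration-response format on HT-1080-NT cells for 48 hours at 37 degrees C. Cell viability came from CellTiter-Glo luminescence; curves were classified by r2, response magnitude and activity.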
KB-V1 cytotox: KB-V1 MDR subline cytotoxicity; KB-V1 MDR cells viability, CellTiter-Glo, 72 h; Potency, µM (doses to about 46.1 µM), usual class: cytotoxic; actives 3.4% (n = 400,000); also: nearly all actives have a fitted effect of over 60% in size
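Drug-selected KB-V1 cells, grown in DMEM lacking phenol red with 10% FBS, receive compound titrations; after three days at 37 degrees C, surviving cell ATP is quantified by CellTiter-Glo luminescence and responses normalized and curve-fitted.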
HT1080 IDH1KD tx: toxicity to HT-1080 IDH1 knockdown cells (counter line). HT-1080 IDH1 knockdown viability, ATP luminescence, 48 h. Potency, µM (series often up to 46.1 µM), for inactives: at the highest dose activity, negative = toxicity, usual class: cytotoxic. actives 2% (n = 360,000);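 also: 0% = DMSO wells and -100% = cell-free medium wells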
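Assay cells: HT-1080 with IDH1 knockdown, 750 per well, RPMI/5% FBS. Exposure: 48 h at 37 °C following 2 h pre-incubation. Read: CellTiter-Glo luminescence; fitted concentration-response, curve class assigned.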
DT40 TDP1 CPT: DT40-hTDP1 cell growth loss with CPT | chicken DT40 Tdp1-/-;hTDP1 cells + 20 nM CPT, ATP luminescence, 48 h | Potency, µM (doses to about 46.2 µM), inactives show at the highest dose activity change, negative = growth inhibition, actives largely listed as inhibitors | actives 12% (n = 420,000); also: nearly all actives have a fitted effect of over 55% in size
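Cell growth measured by CellTiter-Glo luminescence after a minimum 48 h, 37 C compound exposure with 20 nM CPT in Tdp1-knockout DT40 cells stably expressing hTDP1, seeded 400/well; qHTS titration format.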
TDP1 cell noCPT: qHTS for Inhibitors of human tyrosyl-DNA phosphodiesterase 1 (TDP1): qHTS in cells in absence of CPT; actives 15% (n = 420,000); Potency, µM (doses to about 46.2 µM), inactives show at the highest dose activity change, negative = growth inhibition, actives largely listed as inhibitors; DT40 Tdp1-/- hTDP1 cells, no CPT, ATP luminescence, 48 h; also: nearly all actives have a fitted effect of over 55% in size
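No-CPT arm: Tdp1-/-;hTDP1 DT40 cells (400/well) plus compounds, incubated ≥48 hr at 37 °C. Readout CellTiter-Glo luminescence.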
KB-3-1 cytotox: kills parental KB-3-1 adenocarcinoma cells. Potency, µM (highest dose often 46.1 µM), most hits filed as cytotoxic. AID 1347075. KB-3-1 viability, CellTiter-Glo ATP luminescence, 72 h. actives 1.4% (n = 400,000); also: nearly all actives have a fitted effect of over 60% in size
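72 h, 37 °C compound treatment of KB-3-1 parental cells; CellTiter-Glo added, 10 min, luminescence read. Data corrected against DMSO-only plates and normalized before curve fitting.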
Numbers without * were called inactive; i = inactive; ? = inconclusive; . = not tested or not shown; [ ] = dose if it differs, or a comment. Calls follow the shape of the dose curve; as a rule, active = well fitted curve in the direction sought with a large enough effect; inconclusive = small, poorly fitted or top-dose-only effect, or another doubt; inactive = no such curve, though single readings can be large; an effect the other way counts as inactive or inconclusive. Unless noted, % is scaled to controls: 0 for no effect and ±100 for the full control effect; potency is read from the fitted curve at half-maximal effect.

SMILES	HT1080-NT tox	KB-V1 cytotox	HT1080 IDH1KD tx	DT40 TDP1 CPT	TDP1 cell noCPT	KB-3-1 cytotox
COc1ccc(-c2nc(NC(=O)c3c(C)noc3C)sc2C)cc1	-8.4%	?	-5.9%	10.3µM*	20.6µM*	i
c1ccc2sc(N3CCOCC3)nc2c1	-11.2%	i	-4.4%	-8.5%	2.3%	i
COc1ccccc1N1CCN(C(=O)c2cccc(S(=O)(=O)NCc3cccnc3)c2)CC1	-0.2%	?	-3.7%	16.4µM*	?	i
C[C@@H]1CN([C@@H](C)CO)C(=O)c2cc(Br)cnc2O[C@H]1CN(C)C(=O)Nc1ccccc1	-5.6%	i	2.3%	-11.7%	-19.8%	i
Cc1cccc(Cn2c(=O)c3c(nc4n3CCCN4Cc3ccccc3)n(C)c2=O)c1	5.8%	?	3.1%	?	11.2µM*	?
O=C(CSc1nc2ccccc2c(=O)n1C1CC1)NCc1ccccc1	1.5%	i	5.4%	-24.7%	?	i
c1ccc(C(c2cccs2)c2c[nH]c3ccccc23)cc1 (stereo not drawn)	.	i	.	.	.	?
O=C(Cn1c(C(=O)OCCO)cc2ccccc21)c1ccccc1	-1.4%	?	-6.4%	8.2µM*	?	i
COc1cc(C=CC(=O)c2ccccc2)cc(OC)c1OC	10.3µM*	23.1µM*	8.2µM*	5.8µM*	8.2µM*	?
COCCN1C(=O)COc2ccccc2C1C(=O)Nc1ccc2c(c1)OCCO2 (stereo not drawn)	20.9%	i	16.7%	10.4%	-20.6%	?
Cc1cc(Oc2ccc(-c3ccccc3)cc2)n2ncnc2n1	-30.0%	i	?	18.4µM*	-24.6%	i
O=C(NC[C@@H]1CCCN2CCCC[C@H]12)c1cnn(-c2nccc(-c3ccco3)n2)c1C1CC1	.	.	.	4.1%[9.04 µM]	-3.6%	.
CC(C)(C)c1ccc(-c2noc(CCC(=O)N3CCOCC3)n2)cc1	-10.5%	?	-2.9%	?	18.4µM*	i
CC(=O)c1ccc(NC(=O)Nc2cccc(Cl)c2)cc1	?	?	?	20.6µM*	?	i
Cc1[nH]c(=O)[nH]c(=O)c1S(=O)(=O)Nc1ccc(F)cc1F	4.3%	i	10.6%	-3.4%	8.0%	i
O=C(CCC1CCN(C(=O)CC2=CCCCC2)CC1)NCc1ccc(F)cc1	0.0%	i	4.2%	?	?	i
COc1ccccc1Nc1cc2cc(Br)ccc2c(=O)[nH]1	-27.2%	?	?	2.59µM*	5.17µM*	7.31µM*
CC(=O)N1CCOc2cc(S(=O)(=O)NCc3ccc(C)cc3)c(C)cc21	.	.	.	-10.5%	-14.2%	.
Cc1ncc(CO)c2c1Oc1nc(-c3ccccc3)nc(SCC(=O)N3CCOCC3)c1C2	-13.9%	i	-9.5%	18.4µM*	10.3µM*	i
Cc1cc(NC(=O)CSc2nnc(CNc3ccc(F)cc3)n2C2CCCCC2)no1	-2.8%	?	?	10µM*	?	i
CCOCCn1ccc2c(OCC(=O)Nc3cc(C)cc(C)c3)cccc2c1=O	.	i	.	-29.8%	?	i
C[N+]1(CC(=O)c2ccc(Br)cc2)CCOCC1	.	i	.	2.8%	-8.4%	i
Cc1ccc(CSc2ncc(Cl)c(C(=O)NCCc3ccc(S(N)(=O)=O)cc3)n2)cc1	.	?	.	?	?	i
Cc1ccc(NC(=O)COC(=O)c2nn(-c3ccc(Cl)cc3)cc2O)cc1	?	i	?	-22.3%	?	i
CCCCCCN1C[C@@H](n2cc(COC(=O)c3ccccc3)nn2)[C@H](O)C[C@@H]1c1ccc(OC)cc1	?	i	?	?	?	?
SMILES	HT1080-NT tox	KB-V1 cytotox	HT1080 IDH1KD tx	DT40 TDP1 CPT	TDP1 cell noCPT	KB-3-1 cytotox
CC(C)NC(=O)N1CCCC2(CCN(C(=O)c3cccc(F)c3)CC2)C1	.	.	.	9.1%	0.4%	.
CCOC(=O)c1c(NC(=O)C2CCCCC2)sc2c1CCN(C(C)C)C2	?	i	-17.8%	14.6µM*	13µM*	i
CCOc1cc(NC(=O)C2CCCCC2)c(OCC)cc1NC(=O)c1ccco1	1.2%	?	9.6%	7.31µM*	?	i
CCCn1c2ccccc2c2cnn(CC(=O)NCCc3ccc(S(N)(=O)=O)cc3)c(=O)c21	.	i	.	?	?	i
O=c1[nH]c(Nc2ccccc2)cc2cc(Br)ccc12	-11.6%	?	-22.7%	?	18.4µM*	i
CSc1ccccc1C(=O)NCC1Cc2cc(F)cc(-c3cnccn3)c2O1 (stereo not drawn)	.	.	.	20.6µM*	?	.
O=C(Nc1ccccc1)Nc1cccc(Cl)c1	?	i	?	14.1µM*	11.2µM*	i
COc1ccc(CCNC(=O)CSCC(=O)Nc2cc(S(C)(=O)=O)ccc2Cl)cc1	2.7%	i	3.2%	-4.4%	9.2µM*	?
COc1cc(CNc2ncnc3c2ncn3[C@H]2CN(Cc3cccc(C(F)(F)F)c3)C[C@@H](CO)O2)cc(OC)c1OC	?	i	-9.1%	18.4µM*	16.4µM*	i
CC(=O)Nc1ccc(NC(=O)C2CCCN2S(=O)(=O)c2ccc3c(c2)CCCC(=O)N3)cc1 (stereo not drawn)	.	?	.	-12.2%	-1.0%	i
Cc1ccc(NC(=O)C(=O)NCC(c2ccc3c(c2)OCO3)N2CCOCC2)cc1C (stereo not drawn)	.	i	.	13.6%	14.9%	i
Cc1cccc(NCCC(=O)c2ccc(Br)cc2)c1	?	i	?	23.1µM*	23.1µM*	i
C[C@H]1CN([C@@H](C)CO)S(=O)(=O)c2ccc(/C=C/c3ccccc3)cc2O[C@H]1CN(C)C(=O)NC1CCCCC1	?	?	?	?	18.4µM*	?
Cc1ccc2nc(-c3cc(NC(=O)c4ccc5c(c4)OCCO5)ccc3Cl)oc2c1	.	?	.	?	16.4µM*	i
CS(=O)(=O)N1CCc2cc(S(=O)(=O)NCCNS(=O)(=O)c3ccc4c(c3)CCN4S(C)(=O)=O)ccc21	12.3%	i	?	1.1%	7.4%	i
